Experimental findings from PubChem BioAssay AID2360 (The Scripps Research Institute Molecular Screening Center, 2010) are described below.

Structures are written as SMILES. The campaign covered roughly 1,900 compounds. About 85 (4%) were called active.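 How the source made its calls: active means mean PP5 inhibition over triplicate wells above about 9.5% taken from the earlier PP1 screen (limit read from the data); inactive means the rest.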 Shown is part of a subset that was picked to be rich in actives.

The target in this assay is Serine/threonine-protein phosphatase 5 (Homo sapiens) (UniProt P53041). Nature of the assay: human PP5 catalytic subunit inhibitors – biochemical, fluorescence, triplicate, counter-screen for PP1 inhibitor project, confirmation (AID 2360). Conditions: purified PP5c, OMFP fluorescence; at 6.7 µM; hits give high values.
Serine/threonine-protein phosphatase 5 (Homo sapiens), sequence (P53041 whole entry, looked up): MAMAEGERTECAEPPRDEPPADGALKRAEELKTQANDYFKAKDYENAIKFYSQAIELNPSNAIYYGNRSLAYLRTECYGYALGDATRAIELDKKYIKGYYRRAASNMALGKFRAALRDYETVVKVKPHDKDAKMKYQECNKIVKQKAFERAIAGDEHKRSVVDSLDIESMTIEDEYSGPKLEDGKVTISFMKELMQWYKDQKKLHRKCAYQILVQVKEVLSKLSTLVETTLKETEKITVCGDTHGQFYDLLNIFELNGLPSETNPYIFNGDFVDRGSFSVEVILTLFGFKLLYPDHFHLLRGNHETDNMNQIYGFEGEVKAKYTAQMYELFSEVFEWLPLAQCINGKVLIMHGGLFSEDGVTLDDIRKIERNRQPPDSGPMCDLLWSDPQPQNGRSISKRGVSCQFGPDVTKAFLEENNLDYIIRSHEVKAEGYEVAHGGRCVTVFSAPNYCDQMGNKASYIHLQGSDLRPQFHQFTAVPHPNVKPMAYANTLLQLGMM
Regarding `O=C(O)c1ccccc1NC(=O)C1C2CCC(O2)C1C(=O)O` (stereo not drawn), the inhibition is 17.6% (active). In the case of `O=c1[nH]c(CN2CC=C(c3ccccc3)CC2)nc2scc(-c3cccs3)c12` it was -3.01% (inactive). In the case of `CCOP(=O)(OCC)C(O)c1ccc(OC)cc1OC` (stereo not drawn) it was -3.76% (inactive).
